Of roughly 8,800 targets only a part is listed; those with a hit were picked by preference. About 0.5% of all pairs of compound and target were hits.
Tests used:
Experiment in all cases: log2 fold change, soluble protein after heating vs DMSO (PISA); higher = thermal stabilisation; K562 lysate, 10 uM; active = over 0.2 and 3.5 SD of the protein, either way, in both replicates (recomputed)
[1] = compound: CN1CC[C@H](c2c(O)cc(O)c3c(=O)cc(-c4ccccc4Cl)oc23)[C@H](O)C1 [alvocidib]
Procedure, shortened: (§1)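 To prepare the extract, K562 pellets were dounce-homogenised in PBS pH 7.4 with 1 mM MgCl2, giving crude material at 1 mg/mL protein. This was treated with 10 μM compound for 30 min, then heated in aliquots for 3 min over 48°C-58°C before pooling and addition of NP-40 to 0.5% at 4°C. Centrifugation at 21,000xg for 90 min left soluble protein in the supernatant, which TMTpro 16plex LC-MS/MS quantified with equalised channel sums. Results are log-two fold changes in thermal stability compared with solvent controls, from duplicates.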

[2] = compound: CN1CCc2c(c3ccccc3n2Cc2ccc(C(=O)NO)cc2)C1 [Tubastatin A]
Procedure, shortened: as §1

[3] = compound: CNC(=O)C1=CC=CC=C1NC2=NC(=NC=C2Cl)NC3=C(C=C(C=C3)N4CCOCC4)OC
Procedure, shortened: as §1

[4] = compound: CNC(=O)c1ccc(Nc2ncc(C(F)(F)F)c(NCc3nccnc3N(C)S(C)(=O)=O)n2)cc1 [defactinib]
Procedure, shortened: as §1

[5] = compound: CNc1nc(-c2ccc3c(N)n[nH]c3c2)cc(N2C[C@@H](C(=O)NC3CCCCC3)CC[C@H]2C)n1
Procedure, shortened: as §1

[6] = compound: COC(=O)N[C@@H](C)CNc1nccc(-c2cn(C(C)C)nc2-c2cc(Cl)cc(NS(C)(=O)=O)c2F)n1 [encorafenib]
Procedure, shortened: as §1

[7] = compound: COC(=O)[C@H](CCSC)NC(=O)C1=C(C=C(C=C1)NC[C@H](CS)N)C2=CC=CC=C2
Procedure, shortened: as §1

[8] = compound: COc1cc(Nc2ncc3c(n2)-c2ccc(Cl)cc2C(c2c(F)cccc2OC)=NC3)ccc1C(=O)O [alisertib]
Procedure, shortened: as §1

[9] = compound: COc1cc2nc(-c3cc(F)ccc3O)nc(N[C@@H]3CNC[C@H]3C(C)(C)O)c2cc1OC
Procedure, shortened: as §1

[10] = compound: COc1cc2ncnc(Nc3ccc(F)c(Cl)c3)c2cc1OCCCN1CCOCC1 [gefitinib]
Procedure, shortened: as §1

[11] = compound: CS(=O)(=O)CCNCc1ccc(-c2ccc3ncnc(Nc4ccc(OCc5cccc(F)c5)c(Cl)c4)c3c2)o1 [lapatinib]
Procedure, shortened: as §1

[12] = compound: CS(=O)(=O)N1CCN(Cc2cc3nc(-c4cccc5[nH]ncc45)nc(N4CCOCC4)c3s2)CC1 [pictilisib]
Procedure, shortened: as §1

[13] = compound: C[C@@H](Oc1cc(-c2cnn(C3CCNCC3)c2)cnc1N)c1c(Cl)ccc(F)c1Cl [crizotinib]
Procedure, shortened: as §1

[14] = compound: C[C@H](C1=CC=C(C=C1)C(=O)NC2=C3C=CNC3=NC=C2)N
Procedure, shortened: as §1

[15] = compound: C[C@H](Nc1ncnc2nc[nH]c12)c1cc2cccc(Cl)c2c(=O)n1-c1ccccc1 [duvelisib]
Procedure, shortened: as §1

[16] = compound: Cc1cc(Nc2cc(CN3CCOCC3)c3nc(C)c(Cc4ccc(Cl)cc4F)n3n2)n[nH]1 [gandotinib]
Procedure, shortened: as §1

[17] = compound: Cc1cc(Nc2cc(N3CCN(C)CC3)nc(Sc3ccc(NC(=O)C4CC4)cc3)n2)n[nH]1 [tozasertib]
Procedure, shortened: as §1

[18] = compound: Cc1ccc(-n2nc(C(C)(C)C)cc2NC(=O)Nc2ccc(OCCN3CCOCC3)c3ccccc23)cc1 [doramapimod]
Procedure, shortened: as §1

[19] = compound: Cc1ccc(NC(=O)c2ccc(CN3CC[C@H](N(C)C)C3)c(C(F)(F)F)c2)cc1Nc1nccc(-c2cncnc2)n1 [bafetinib]
Procedure, shortened: as §1

[20] = compound: Cc1cccc(CC(=O)N2CCc3c2ccc(-c2cn(C)c4ncnc(N)c24)c3F)n1
Procedure, shortened: as §1

Measured: log2 fold change

CDC7 (UniProt O00311)
active: [14] -0.335
inactive: [1] -0.081 | [2] -0.112 | [3] 0.077 | [4] 0.007 | [5] 0.042 | [6] 0.011 | [7] 0.078 | [8] -0.059 | [9] -0.04 | [10] -0.036 | [11] 0.112 | [12] -0.067 | [13] -0.024 | [15] -0.007 | [16] 0.047 | [17] -0.01 | [18] 0.06 | [19] 0.009 | [20] 0.087

ATAD3B (UniProt Q5T9A4)
inactive: [1] 0.124 | [2] 0.047 | [3] -0.029 | [4] 0.046 | [5] 0.039 | [6] 0.016 | [7] -0.128 | [8] 0.006 | [9] -0.008 | [10] -0.001 | [11] 0.003 | [12] -0.035 | [13] -0.091 | [15] 0.007 | [16] -0.169 | [17] 0.014 | [18] 0.003 | [19] -0.074 | [20] -0.129
active: [14] 0.308

BCR (UniProt P11274)
inactive: [1] -0.007 | [2] -0.181 | [3] 0.002 | [4] -0.008 | [5] -0.005 | [6] 0.036 | [7] 0.085 | [8] -0.008 | [9] -0.021 | [10] -0.024 | [11] -0.02 | [12] -0.032 | [13] 0.034 | [14] -0.064 | [15] -0.049 | [16] -0.013 | [17] 0.031 | [18] -0.047 | [19] 0.019 | [20] 0.1

ATXN2 (UniProt Q99700)
Sequence of UniProt Q99700 (Q99700 whole entry, looked up): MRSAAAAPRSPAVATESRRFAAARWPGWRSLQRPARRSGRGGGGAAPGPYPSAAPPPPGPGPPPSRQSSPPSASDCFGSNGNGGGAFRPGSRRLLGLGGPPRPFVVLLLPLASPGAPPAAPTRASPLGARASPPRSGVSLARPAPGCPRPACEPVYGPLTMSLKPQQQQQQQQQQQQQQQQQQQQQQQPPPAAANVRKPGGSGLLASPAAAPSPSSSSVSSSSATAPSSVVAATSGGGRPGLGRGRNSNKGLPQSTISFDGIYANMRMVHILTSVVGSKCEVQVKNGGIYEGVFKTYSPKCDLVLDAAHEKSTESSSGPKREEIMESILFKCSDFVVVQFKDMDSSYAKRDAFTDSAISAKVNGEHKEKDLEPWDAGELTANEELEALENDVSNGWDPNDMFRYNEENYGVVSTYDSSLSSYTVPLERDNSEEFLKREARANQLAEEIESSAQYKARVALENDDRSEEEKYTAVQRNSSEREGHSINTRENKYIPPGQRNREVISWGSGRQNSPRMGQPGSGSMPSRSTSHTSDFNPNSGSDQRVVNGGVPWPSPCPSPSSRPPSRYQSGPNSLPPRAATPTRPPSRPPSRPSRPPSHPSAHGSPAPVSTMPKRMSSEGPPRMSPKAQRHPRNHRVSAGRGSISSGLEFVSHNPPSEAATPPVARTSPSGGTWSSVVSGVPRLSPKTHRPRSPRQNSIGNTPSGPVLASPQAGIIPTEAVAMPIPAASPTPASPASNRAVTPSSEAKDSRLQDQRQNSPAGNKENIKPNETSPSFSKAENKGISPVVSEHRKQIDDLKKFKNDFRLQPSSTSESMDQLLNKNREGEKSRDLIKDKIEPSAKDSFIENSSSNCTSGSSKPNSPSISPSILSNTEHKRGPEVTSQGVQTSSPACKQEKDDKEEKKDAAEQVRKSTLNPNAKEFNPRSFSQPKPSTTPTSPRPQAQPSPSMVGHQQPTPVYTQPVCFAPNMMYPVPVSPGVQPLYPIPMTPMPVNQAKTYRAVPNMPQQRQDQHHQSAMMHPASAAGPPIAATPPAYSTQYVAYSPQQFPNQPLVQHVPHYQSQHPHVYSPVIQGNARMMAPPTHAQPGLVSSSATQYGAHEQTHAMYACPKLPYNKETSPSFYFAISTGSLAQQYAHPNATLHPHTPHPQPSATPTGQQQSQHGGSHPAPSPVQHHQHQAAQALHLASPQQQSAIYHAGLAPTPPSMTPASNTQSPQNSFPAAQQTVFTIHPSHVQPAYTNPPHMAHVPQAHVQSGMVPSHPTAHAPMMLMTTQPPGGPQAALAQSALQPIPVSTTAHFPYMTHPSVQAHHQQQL
inactive: [1] 0.046 | [2] -0.047 | [3] 0.016 | [4] -0.019 | [5] 0.001 | [6] 0.018 | [7] -0.003 | [8] -0.032 | [9] 0.011 | [10] 0.006 | [11] 0.006 | [12] -0.042 | [13] 0.028 | [14] 0.019 | [15] 0.025 | [16] 0.001 | [17] 0.011 | [18] 0.017 | [19] -0.012 | [20] -0.006

CES2 isoform 4 (UniProt O00748)
inactive: [1] 0.021 | [2] -0.065 | [3] 0.09 | [4] -0.111 | [5] 0.219 | [6] 0.075 | [7] 0.01 | [8] -0.084 | [9] -0.002 | [10] -0.061 | [11] 0.027 | [12] 0.32 | [13] 0.079 | [14] -0.003 | [15] 0.021 | [16] 0.016 | [17] 0 | [18] 0.015 | [19] 0.154 | [20] 0.036

ATP9B (UniProt O43861)
Sequence of UniProt O43861 (O43861 whole entry, looked up): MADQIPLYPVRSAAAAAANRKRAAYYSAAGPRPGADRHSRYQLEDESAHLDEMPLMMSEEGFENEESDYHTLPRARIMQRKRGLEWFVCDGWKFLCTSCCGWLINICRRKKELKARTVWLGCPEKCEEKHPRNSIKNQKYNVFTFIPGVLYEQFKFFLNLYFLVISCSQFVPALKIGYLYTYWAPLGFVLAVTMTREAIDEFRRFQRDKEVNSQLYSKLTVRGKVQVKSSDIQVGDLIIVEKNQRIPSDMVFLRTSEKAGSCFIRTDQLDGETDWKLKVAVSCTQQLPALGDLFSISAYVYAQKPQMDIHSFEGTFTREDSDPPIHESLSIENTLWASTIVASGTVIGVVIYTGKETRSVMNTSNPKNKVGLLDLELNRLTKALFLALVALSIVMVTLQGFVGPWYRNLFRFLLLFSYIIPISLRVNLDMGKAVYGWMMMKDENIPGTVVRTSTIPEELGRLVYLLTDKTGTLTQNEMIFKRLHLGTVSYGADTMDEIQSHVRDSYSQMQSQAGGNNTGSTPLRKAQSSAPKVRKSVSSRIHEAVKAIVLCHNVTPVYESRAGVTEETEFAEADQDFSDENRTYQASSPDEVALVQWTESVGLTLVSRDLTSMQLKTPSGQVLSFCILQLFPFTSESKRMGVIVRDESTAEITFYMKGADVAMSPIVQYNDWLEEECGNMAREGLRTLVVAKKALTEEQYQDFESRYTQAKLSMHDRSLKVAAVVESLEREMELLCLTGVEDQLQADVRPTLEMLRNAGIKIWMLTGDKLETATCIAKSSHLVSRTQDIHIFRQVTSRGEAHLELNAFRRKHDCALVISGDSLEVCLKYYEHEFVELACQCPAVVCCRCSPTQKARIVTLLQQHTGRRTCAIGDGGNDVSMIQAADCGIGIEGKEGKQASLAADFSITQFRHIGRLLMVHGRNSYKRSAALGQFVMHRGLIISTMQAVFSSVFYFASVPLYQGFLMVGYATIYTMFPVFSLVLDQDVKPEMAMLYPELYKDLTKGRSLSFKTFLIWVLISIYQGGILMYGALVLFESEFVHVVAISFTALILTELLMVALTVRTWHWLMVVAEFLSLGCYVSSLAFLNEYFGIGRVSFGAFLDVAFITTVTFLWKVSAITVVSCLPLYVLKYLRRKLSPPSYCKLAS
inactive: [1] -0.076 | [2] 0.048 | [3] 0.044 | [4] -0.117 | [5] -0.018 | [6] 0.068 | [7] 0.012 | [8] -0.081 | [9] 0.16 | [10] -0.015 | [11] -0.063 | [12] -0.269 | [13] 0.032 | [14] -0.181 | [15] -0.005 | [16] -0.037 | [17] 0.017 | [18] 0.136 | [20] 0.242
active: [19] 0.446

AURKAIP1 (UniProt Q9NWT8)
inactive: [1] 0.026 | [2] 0.219 | [3] -0.02 | [4] 0.083 | [5] 0.072 | [6] 0.077 | [7] -0.057 | [8] 0.067 | [9] 0.098 | [10] -0.032 | [11] -0.001 | [12] 0.051 | [13] 0.021 | [14] -0.017 | [15] 0.012 | [16] -0.03 | [17] 0.028 | [18] -0.039 | [19] -0.029 | [20] -0.04

CEPT1 (UniProt Q9Y6K0)
Sequence of UniProt Q9Y6K0 (Q9Y6K0 whole entry, looked up): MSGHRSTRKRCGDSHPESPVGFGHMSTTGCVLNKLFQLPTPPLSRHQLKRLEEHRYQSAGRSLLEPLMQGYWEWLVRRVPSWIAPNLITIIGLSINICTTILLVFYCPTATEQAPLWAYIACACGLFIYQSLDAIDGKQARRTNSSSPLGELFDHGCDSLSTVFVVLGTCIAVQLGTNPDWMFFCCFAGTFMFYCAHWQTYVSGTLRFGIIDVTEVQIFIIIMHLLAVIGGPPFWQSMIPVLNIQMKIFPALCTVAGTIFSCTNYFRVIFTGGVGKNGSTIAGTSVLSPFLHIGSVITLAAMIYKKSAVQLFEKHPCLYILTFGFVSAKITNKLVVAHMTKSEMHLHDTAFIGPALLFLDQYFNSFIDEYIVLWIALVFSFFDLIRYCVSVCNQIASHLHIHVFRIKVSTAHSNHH
inactive: [1] -0.012 | [2] 0.055 | [3] -0.024 | [4] 0 | [5] -0.051 | [6] 0.019 | [7] -0.025 | [8] 0.054 | [9] -0.123 | [10] -0.036 | [11] -0.121 | [12] -0.08 | [13] -0.122 | [14] -0.106 | [15] -0.019 | [16] -0.058 | [17] 0.025 | [18] -0.07 | [19] -0.124
active: [20] 0.223

ATM (UniProt Q13315)
inactive: [1] -0.048 | [2] 0.013 | [3] 0.013 | [4] 0.105 | [5] -0.005 | [6] -0.031 | [7] 0.087 | [8] -0.01 | [9] 0.078 | [10] 0.022 | [11] -0.018 | [12] -0.055 | [13] -0.045 | [14] -0.112 | [15] -0.035 | [16] 0.014 | [17] -0.04 | [18] 0.051 | [19] -0.01 | [20] 0.08

CAPN15 (UniProt O75808)
Sequence of UniProt O75808 (O75808 whole entry, looked up): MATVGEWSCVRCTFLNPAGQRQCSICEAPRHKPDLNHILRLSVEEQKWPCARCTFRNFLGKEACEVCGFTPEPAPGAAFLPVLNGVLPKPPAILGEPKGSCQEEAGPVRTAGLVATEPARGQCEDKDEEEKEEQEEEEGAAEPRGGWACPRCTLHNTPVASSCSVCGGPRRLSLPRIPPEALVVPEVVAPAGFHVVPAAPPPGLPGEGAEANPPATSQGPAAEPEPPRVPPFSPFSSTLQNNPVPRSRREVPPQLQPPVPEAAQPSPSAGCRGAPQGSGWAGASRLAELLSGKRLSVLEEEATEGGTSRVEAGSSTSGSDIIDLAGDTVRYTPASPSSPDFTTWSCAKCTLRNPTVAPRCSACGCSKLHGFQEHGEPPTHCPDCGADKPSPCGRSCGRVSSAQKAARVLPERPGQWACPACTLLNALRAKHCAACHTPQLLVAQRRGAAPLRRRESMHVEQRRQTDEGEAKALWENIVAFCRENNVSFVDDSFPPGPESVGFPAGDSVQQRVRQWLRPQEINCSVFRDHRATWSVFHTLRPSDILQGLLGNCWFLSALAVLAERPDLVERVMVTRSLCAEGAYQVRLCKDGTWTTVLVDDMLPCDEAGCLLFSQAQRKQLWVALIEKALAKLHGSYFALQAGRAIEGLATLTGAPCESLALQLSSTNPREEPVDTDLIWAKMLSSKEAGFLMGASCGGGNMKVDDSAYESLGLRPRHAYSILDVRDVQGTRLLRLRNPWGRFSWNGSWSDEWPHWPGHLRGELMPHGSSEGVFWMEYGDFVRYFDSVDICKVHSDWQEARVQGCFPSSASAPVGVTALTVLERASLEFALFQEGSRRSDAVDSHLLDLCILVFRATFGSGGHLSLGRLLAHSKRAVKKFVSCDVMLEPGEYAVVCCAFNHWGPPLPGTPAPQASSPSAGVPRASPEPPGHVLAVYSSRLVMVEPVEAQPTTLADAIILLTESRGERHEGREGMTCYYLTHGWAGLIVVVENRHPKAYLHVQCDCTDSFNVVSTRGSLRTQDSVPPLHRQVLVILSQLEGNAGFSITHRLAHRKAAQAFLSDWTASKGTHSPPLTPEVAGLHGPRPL
inactive: [1] -0.01 | [2] -0.043 | [3] 0.001 | [4] -0.014 | [5] 0.19 | [6] -0.029 | [7] 0.03 | [8] -0.03 | [9] 0.024 | [10] -0.024 | [11] 0.063 | [12] -0.046 | [13] -0.047 | [14] 0.004 | [15] -0.022 | [16] -0.033 | [17] 0.042 | [18] 0.106 | [19] -0.003 | [20] -0.01

CDK5 (UniProt Q00535)
active: [1] 1.07 | [4] 0.654
inactive: [2] -0.058 | [3] 0.211 | [5] -0.032 | [6] 0.024 | [7] -0.1 | [8] -0.032 | [9] 0.03 | [10] -0.027 | [11] -0.094 | [12] 0.095 | [13] -0.031 | [14] -0.024 | [15] 0.03 | [16] 0.451 | [17] 0.014 | [18] 0.423 | [19] -0.008 | [20] -0.023

C18orf32 (UniProt Q8TCD1)
inactive: [1] 0.049 | [2] 0.035 | [3] 0.084 | [4] 0.144 | [5] 0 | [6] 0.168 | [7] -0.316 | [8] 0.043 | [9] -0.019 | [10] -0.249 | [11] -0.012 | [12] 0.041 | [13] -0.07 | [14] -0.093 | [15] -0.203 | [16] 0.001 | [17] -0.011 | [18] -0.01 | [19] -0.04 | [20] 0.047

CCPG1 isoform 5 (UniProt Q9ULG6)
Sequence of UniProt Q9ULG6 (Q9ULG6 whole entry, looked up): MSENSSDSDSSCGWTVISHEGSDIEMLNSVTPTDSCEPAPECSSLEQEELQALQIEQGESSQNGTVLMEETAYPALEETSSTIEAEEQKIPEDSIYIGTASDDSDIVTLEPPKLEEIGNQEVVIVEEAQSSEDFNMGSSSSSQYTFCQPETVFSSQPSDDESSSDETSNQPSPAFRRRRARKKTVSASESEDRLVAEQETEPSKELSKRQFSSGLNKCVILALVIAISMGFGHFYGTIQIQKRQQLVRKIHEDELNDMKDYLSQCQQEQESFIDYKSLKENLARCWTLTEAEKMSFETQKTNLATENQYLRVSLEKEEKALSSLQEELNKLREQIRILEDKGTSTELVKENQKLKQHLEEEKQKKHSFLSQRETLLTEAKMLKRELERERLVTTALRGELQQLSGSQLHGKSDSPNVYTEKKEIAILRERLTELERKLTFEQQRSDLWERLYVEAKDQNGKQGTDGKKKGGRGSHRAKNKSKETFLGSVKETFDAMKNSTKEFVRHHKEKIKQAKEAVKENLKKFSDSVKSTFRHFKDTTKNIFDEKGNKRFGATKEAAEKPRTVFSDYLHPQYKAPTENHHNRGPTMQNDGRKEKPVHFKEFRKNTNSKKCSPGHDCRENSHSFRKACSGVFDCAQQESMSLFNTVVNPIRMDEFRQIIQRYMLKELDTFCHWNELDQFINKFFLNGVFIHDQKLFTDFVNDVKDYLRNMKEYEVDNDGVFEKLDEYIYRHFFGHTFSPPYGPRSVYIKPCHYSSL
inactive: [1] 0.029 | [2] 0.006 | [3] 0.028 | [4] -0.03 | [5] -0.02 | [6] 0.049 | [7] -0.165 | [8] -0.073 | [10] -0.061 | [11] 0.114 | [12] -0.038 | [13] 0.006 | [14] -0.036 | [15] 0.006 | [16] -0.089 | [17] -0.021 | [18] 0.036 | [19] 0.035 | [20] 0.108
active: [9] 0.303

BOLA2 (UniProt Q9H3K6)
active: [14] 0.46
inactive: [1] 0.02 | [2] 0.015 | [3] -0.065 | [4] 0.023 | [5] -0.052 | [6] 0.036 | [7] -0.057 | [8] -0.006 | [9] 0.009 | [10] -0.03 | [11] -0.038 | [12] -0.035 | [13] 0.02 | [15] 0.03 | [16] -0.088 | [17] 0.069 | [18] 0.033 | [19] 0.094 | [20] -0.064

CCNH (UniProt P51946)
Sequence of UniProt P51946 (P51946 whole entry, looked up): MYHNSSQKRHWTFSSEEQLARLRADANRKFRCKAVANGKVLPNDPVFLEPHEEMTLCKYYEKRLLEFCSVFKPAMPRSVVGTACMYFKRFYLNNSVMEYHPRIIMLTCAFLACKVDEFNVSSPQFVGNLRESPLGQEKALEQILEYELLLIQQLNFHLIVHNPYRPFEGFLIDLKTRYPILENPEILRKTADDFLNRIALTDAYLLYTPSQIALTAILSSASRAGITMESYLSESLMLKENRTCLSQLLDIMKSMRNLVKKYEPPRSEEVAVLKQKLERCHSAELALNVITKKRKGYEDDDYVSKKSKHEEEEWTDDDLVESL
inactive: [1] 0.006 | [2] 0.016 | [3] -0.015 | [4] 0.026 | [5] -0.018 | [6] 0.033 | [7] -0.047 | [8] -0.005 | [9] -0.007 | [10] 0.024 | [11] 0.005 | [12] -0.012 | [13] 0.012 | [14] 0.026 | [15] 0.072 | [16] -0.002 | [17] 0.013 | [18] 0.037 | [19] -0.022 | [20] -0.023

CARS isoform 3 (UniProt P49589)
inactive: [1] 0.006 | [2] -0.041 | [3] 0.001 | [4] -0.013 | [5] -0.01 | [6] -0.013 | [8] 0.003 | [9] -0.005 | [10] -0.019 | [11] -0.006 | [12] -0.006 | [13] 0.019 | [14] 0.003 | [15] -0.015 | [16] -0.045 | [17] 0.014 | [18] 0.014 | [19] -0.008 | [20] -0.011
active: [7] 0.213

From the supplement of paper PMC10849652
